The list is not random: actives were taken first. Their share in the collection is about 4.9%.
SKKanGAS inh = S. pyogenes SKKanGAS growth inhibitors in kanamycin, primary screen, streptokinase expression inhibitor project, SKKanGAS strain, BacTiter-Glo luminescence; 6 h; inhibition, % at 7.5 µM; actives 1.3% (n = 300,000); AID 1662, 2009;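 active means mean replicate score, as percent of positive control median, at least 50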;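 further: strain carries kanamycin resistance gene driven by streptokinase promoter and grows in 40 µg/ml kanamycin; loss of luminescence reflects streptokinase promoter inhibition or plain growth inhibition; 0% = median of DMSO wells and 100% = positive control at its reference dose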
NALP1 yeast inh = NALP1 inflammasome inhibitors in reconstituted yeast, colorimetric, S. cerevisiae, triplicate retest; S. cerevisiae NALP1/ASC/caspase-1 growth, X-gal OD620, 72 h; actives 0.61% (n = 280,000); inhibition, % at 10 µM; AID 2071, 2009; in the data active means inhibition mostly above about 24%, no sharp cut-off; inactive means mostly below about 32%
TIM10 inh = growth inhibitors of isogenic TIM10 control yeast, primary screen, counter-screen for tim10-1 yeast inhibitor project, luminescence, uHTS. actives 1.4% (n = 330,000). S. cerevisiae TIM10 strain growth, BacTiter-Glo luminescence, 24 h. AID 463195, 2010. inhibition, % at 10 µM;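 active means inhibition of 40% or more at the single tested concentration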;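 further: wild-type TIM10 isogenic control strain grown at permissive 25 °C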
tim10-1 inh = growth inhibitors of tim10-1 mutant yeast, primary screen, luminescence, uHTS | S. cerevisiae tim10-1 ts strain growth, BacTiter-Glo, 24 h | inhibition, % at 20 µM | actives 2.2% (n = 330,000) | AID 463190, 2010;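 active means inhibition of at least 40%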;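 further: mutant grown at 25 °C; 0% = DMSO wells with yeast and 100% = wells holding no yeast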
tim23-1 inh = growth inhibitors of tim23-1 mutant yeast, primary screen, luminescence, uHTS; S. cerevisiae tim23-1 growth, BacTiter-Glo luminescence, 24 h; inhibition, % at 20 µM; actives 1.3% (n = 330,000); AID 463212, 2010;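 active means growth inhibition of the mutant yeast at or above 50%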;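 further: temperature-sensitive mutant grown at 25 °C; plate controls were DMSO-treated mutant yeast for no effect and medium wells lacking yeast for full effect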
NALP3 yeast inh = NALP3 inflammasome inhibitors in reconstituted yeast, primary screen, luminescence, uHTS | Yeast reconstituted NLRP3/ASC/caspase-1, beta-gal luminescence, 24 h | inhibition, % at 10 µM | actives 0.39% (n = 330,000) | AID 2825, 2010;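 active means inhibition of 50% or more; inactive means inhibition below 50%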;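 further: plate controls were induced DMSO wells for no effect and uninduced yeast grown without galactose for full effect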
NALP3 confirm = NALP3 inhibitors retested in yeast, confirmation, luminescence, single concentration; actives 81% (n = 1,300); inhibition, % at 10 µM; yeast expressing human NALP3; shares compounds with NALP3 yeast inh; in the data active means inhibition above about 48%
Casp1-ASC yeast = CASP1-PYCARD signaling inhibition in yeast, confirmatory test, counterassay for NLRP3 inhibitor program, one-dose; shares compounds with NALP3 yeast inh; yeast expressing Caspase-1-ASC, luminescence counter screen; inhibition, % at 10 µM; actives 66% (n = 1,000)
NALP3 retest = NALP3 inhibitors in yeast, repeat test, confirmation, luminescence, single concentration, retest; actives 53% (n = 1,000); shares compounds with NALP3 yeast inh; inhibition, % at 10 µM; yeast expressing human NALP3, luminescence read-out; AID 488794, 2010
An asterisk follows results filed as active. Unless noted, no stated cut-off is given here; in the data, active means inhibition above about 50%; inactive means the rest.

Results for CN1CCc2c(sc(NC(=O)C3CCCCC3)c2C(N)=O)C1 ?
SKKanGAS inh: 0; NALP1 yeast inh: -3; TIM10 inh: 2; tim10-1 inh: -19; tim23-1 inh: -12; NALP3 yeast inh: 5

What do the screens show for `CCc1cc2cc(C)ccc2nc1SCC(=O)NC1CCCC1`?
SKKanGAS inh: 3; NALP1 yeast inh: -2; TIM10 inh: 5; tim10-1 inh: -17; tim23-1 inh: 6; NALP3 yeast inh: 54*; NALP3 confirm: 62*; Casp1-ASC yeast: 35; NALP3 retest: 32

Results for Oc1c(N=NC(=S)Nc2ccccc2F)c2ccccc2n1Cc1ccccc1Cl ?
NALP1 yeast inh: 3; TIM10 inh: 27; tim10-1 inh: 23; tim23-1 inh: 31; NALP3 yeast inh: 17

What do the screens show for `CC(C)(C)[C@@H]1COC(=O)[C@H](Cc2ccc(F)cc2)C/C=C\C[C@@H](CC(=O)NCCO)C(=O)N1`?
TIM10 inh: 4; tim10-1 inh: -4; tim23-1 inh: -6; NALP3 yeast inh: 8

How did O=C1c2ccsc2SCCN1Cc1ccccc1 do in these assays?
SKKanGAS inh: 18; NALP1 yeast inh: 8; TIM10 inh: -8; tim10-1 inh: 26; tim23-1 inh: 11; NALP3 yeast inh: 58*; NALP3 confirm: 43; Casp1-ASC yeast: 48; NALP3 retest: 47

How did O=C(CSc1ncnc2c1nnn2Cc1ccccc1)NC1CCCC1 do in these assays?
SKKanGAS inh: -3; NALP1 yeast inh: -4; TIM10 inh: 1; tim10-1 inh: 16; tim23-1 inh: 8; NALP3 yeast inh: 3

What do the screens show for `COc1ccc(CNC(=O)C[C@H]2C(=O)N(CCc3ccccc3)C[C@@H]2Cc2ccccc2)cc1`?
SKKanGAS inh: 6; NALP1 yeast inh: 1; TIM10 inh: 18; tim10-1 inh: 7; tim23-1 inh: 27; NALP3 yeast inh: 15

What do the screens show for `CCn1c(SCC(=O)N2CCCCC2)nnc1-c1ccc(S(=O)(=O)N2CCN(C)CC2)cc1`?
SKKanGAS inh: -1; NALP1 yeast inh: 14; TIM10 inh: 12; tim10-1 inh: 8; tim23-1 inh: 8; NALP3 yeast inh: -3

How did CSc1nnc(CNS(=O)(=O)c2ccc(Cl)cc2)n1C do in these assays?
SKKanGAS inh: -11; NALP1 yeast inh: -16; TIM10 inh: -9; tim10-1 inh: 7; tim23-1 inh: 6; NALP3 yeast inh: 8

How did CCC(C)c1ccccc1NC(=O)c1cc2cccc([N+](=O)[O-])c2[nH]1 (stereo unspecified) do in these assays?
SKKanGAS inh: 25; TIM10 inh: -109; tim10-1 inh: -10; tim23-1 inh: 20; NALP3 yeast inh: 52*; NALP3 confirm: 22

Results for CN(C)S(=O)(=O)c1ccc(C(=O)Nc2nnc(-c3cccs3)o2)cc1 ?
SKKanGAS inh: -2; NALP1 yeast inh: -12; TIM10 inh: 11; tim10-1 inh: 9; tim23-1 inh: -7; NALP3 yeast inh: 0

How did CCOC(=O)c1nc(C)nc(Sc2n[nH]c(-c3cc(Cl)cc(Cl)c3)n2)c1C do in these assays?
SKKanGAS inh: 11; TIM10 inh: 10; tim10-1 inh: 11; tim23-1 inh: 23; NALP3 yeast inh: 51*; NALP3 confirm: 31

How did CCOC(=O)C(C(=O)N(C)Cc1ccccc1)C1CCCCC1 (stereo unspecified) do in these assays?
SKKanGAS inh: 7; NALP1 yeast inh: 19; TIM10 inh: -5; tim10-1 inh: 20; tim23-1 inh: 27; NALP3 yeast inh: 15

Results for CCc1cccc(NC(=S)N2CCC(c3ccccc3)C2)c1 (stereo unspecified) ?
SKKanGAS inh: 9; NALP1 yeast inh: 13; TIM10 inh: 39; tim10-1 inh: 18; tim23-1 inh: 36; NALP3 yeast inh: 52*; NALP3 confirm: 56*; Casp1-ASC yeast: 62*; NALP3 retest: 45

How did CCOc1ccc(-n2c(-c3ccccc3)c[nH]c2=S)cc1 do in these assays?
SKKanGAS inh: -1; NALP1 yeast inh: -6; TIM10 inh: 17; tim10-1 inh: 7; tim23-1 inh: -1; NALP3 yeast inh: 59*; NALP3 confirm: 58*; Casp1-ASC yeast: 22; NALP3 retest: 25

What do the screens show for `Cc1onc(-c2ccccc2Cl)c1C(=O)N1C=CC(C(F)(F)F)=NCC1`?
SKKanGAS inh: 0; NALP1 yeast inh: 58*; TIM10 inh: 13; tim10-1 inh: 7; tim23-1 inh: 21; NALP3 yeast inh: 50*; NALP3 confirm: 66*; Casp1-ASC yeast: 45; NALP3 retest: 53*

How did CC/C(=C(\c1ccc(O)cc1)c1ccc(OCCN(C)C)cc1)c1ccccc1 do in these assays?
SKKanGAS inh: 4; NALP1 yeast inh: 26; TIM10 inh: 29; tim10-1 inh: -18; tim23-1 inh: -2; NALP3 yeast inh: 21

How did CCc1nnc(NC(=S)Nc2ccccc2)s1 do in these assays?
SKKanGAS inh: -3; NALP1 yeast inh: 1; TIM10 inh: 15; tim10-1 inh: 22; tim23-1 inh: 0; NALP3 yeast inh: 55*; NALP3 confirm: 46

What do the screens show for `O=C(Cc1c[nH]c2ccccc12)N1CCc2ccccc21`?
SKKanGAS inh: 11; NALP1 yeast inh: 10; TIM10 inh: 12; tim10-1 inh: 20; tim23-1 inh: 14; NALP3 yeast inh: 62*; NALP3 confirm: 38; Casp1-ASC yeast: 60*; NALP3 retest: 60*

Results for O=C(OCCOCCN=C1NS(=O)(=O)c2ccccc21)c1ccccc1Br ?
SKKanGAS inh: -9; NALP1 yeast inh: 17; TIM10 inh: -11; tim10-1 inh: 7; tim23-1 inh: 2; NALP3 yeast inh: -7

Results for Cc1cc(N2CCN(C(=O)c3cccs3)CC2)c(F)cc1[N+](=O)[O-] ?
SKKanGAS inh: 9; NALP1 yeast inh: -2; TIM10 inh: 6; tim10-1 inh: 5; tim23-1 inh: 24; NALP3 yeast inh: 0

Results for Nc1ccccc1SC/C=C/CSc1ccccc1N ?
SKKanGAS inh: -2; NALP1 yeast inh: 9; TIM10 inh: -46; tim10-1 inh: -70; tim23-1 inh: -16; NALP3 yeast inh: 52*; NALP3 confirm: 57*; Casp1-ASC yeast: 45; NALP3 retest: 40

How did Cc1ccc(S(=O)(=O)NCc2ccco2)cc1C(N)=O do in these assays?
SKKanGAS inh: 7; NALP1 yeast inh: -16; TIM10 inh: 4; tim10-1 inh: -2; tim23-1 inh: 4; NALP3 yeast inh: 12

Bioassay records (PubChem BioAssay)
